Assay [1] addresses Progesterone receptor (Homo sapiens) (UniProt P06401). Kind of assay: qHTS assay to identify small molecule agonists of the progesterone receptor (PR) signaling pathway (AID 1346784; calls by dose curve; note: % is set by controls: 0 for no effect and ±100 for the full control effect; nearly all actives have a fitted effect of over 30% in size). The gist of the method: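 Fluorescence from LiveBLAzer B/G FRET substrate cleavage (2 hr, RT) reported PR activation in PR-UAS-bla HEK 293T cells treated 16 hr at 37C/5% CO2 with compounds; medium contained 2% charcoal-stripped FBS.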
On the technique in general: Quantitative high-throughput screening tests each substance at several concentrations.

Assay [2] can be described thus: qHTS assay to identify small molecule antagonists of the progesterone receptor (PR) signaling pathway - cell viability counter screen (AID 1346798). Note: nearly all actives have a fitted effect of over 50% in size. Note: potency is the fitted concentration of half-maximal effect. The gist of the method: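 CellTiter-Glo luminescence; PR-UAS-bla HEK293T, 3,000 cells/well; compound + R5020, 16 hr, 37C/5% CO2; 30 min RT before read.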
The nature of assay [3]: qHTS assay to identify small molecule agonists of the progesterone receptor (PR) signaling pathway - cell viability counter screen (AID 1346799; calls by dose curve; note: nearly all actives have a fitted effect of over 45% in size; note: potency is the fitted concentration of half-maximal effect). The gist of the method:
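In parallel with the beta-lactamase readout, cytotoxicity toward PR-UAS-bla HEK293T cells was measured by CellTiter-Glo luminescence following 16 hr compound incubation in 2% charcoal-stripped FBS medium.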

Assay [4] is described as follows: qHTS assay to identify small molecule antagonists of the TGF-beta/Smad signaling pathway - cell viability counter screen (AID 1346824). Note: nearly all actives have a fitted effect of over 50% in size. Note: potency is the fitted concentration of half-maximal effect. The gist of the method:
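Cytotoxicity counter-screen run in the same wells as the beta-lactamase Smad reporter read: CellTiter-Glo luminescence after 30 min at room temperature. HEK 293T SBE-bla cells had 5 hr compound exposure at 37 C with TGF-beta1 (0.25 ng/mL stock).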

Assay [5] in a line: qHTS assay to identify small molecule agonists of the TGF-beta/Smad signaling pathway - cell viability counter screen (AID 1346829). Note: nearly all actives have a fitted effect of over 45% in size. Note: potency is the fitted concentration of half-maximal effect. In short, it runs like this:
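Cytotoxicity counter screen: CellTiter-Glo luminescence (30 min, room temperature) measured in the SBE-bla HEK 293T reporter wells after 5 hr compound treatment at 37 C and the 2 hr substrate step.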

The nature of assay [6]: qHTS assay to identify small molecule agonists of the TGF-beta/Smad signaling pathway (AID 1346859; active = well fitted activation curve with a large enough effect in the signal ratio in the repeat runs, not every such curve was filed as active; the % refers to the signal ratio; note: series mostly up to about 77 µM; % is set by controls: 0 for no effect and ±100 for the full control effect). In short, it runs like this:
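After overnight seeding, SBE-bla HEK 293T cells are dosed with compounds in DMSO and kept 5 hr at 37 C, 5% CO2. LiveBLAzer-type FRET substrate is then applied for 2 hr at room temperature.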

Assay [7] is described as follows: Human pregnane X receptor (PXR) small molecule agonists, qHTS cell viability counter screen (AID 1346977). Note: nearly all actives have a fitted effect of over 50% in size. Note: potency is the fitted concentration of half-maximal effect. The gist of the method: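 Viability counter screen: CellTiter-Fluor signal in PXR-Luc HepG2 cells, 24hr compound exposure, 37C, 5% CO2.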
The nature of assay [8]: Caspase-3/7 induction in HepG2 cells by small molecules, qHTS assay (AID 1346978). Note: nearly all actives have a fitted effect of over 15% in size. Note: potency is the fitted concentration of half-maximal effect. In short, it runs like this: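 Caspase-3/7 induction was measured by Caspase-Glo 3/7 luminescence (30 min, room temperature) after a 17 hr compound exposure of wild-type HepG2 cells seeded at 2,000 per well and pre-incubated 5 hr.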
Assay [9] is described as follows: Caspase-3/7 induction in CHO-K1 cells by small molecules, qHTS assay (AID 1346980). Note: % is set by controls: 0 for no effect and ±100 for the full control effect; nearly all actives have a fitted effect of over 15% in size. The gist of the method:
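Luminescent Caspase-Glo 3/7 read (30min, room temperature) quantified apoptosis induction. Cells were wild-type CHO-K1, treated with compound for 17hr at 37 C and 5% CO2.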

A short description of assay [10]: Caspase-3/7 induction in HepG2 cells by small molecules, qHTS cell viability counter screen (AID 1346981). Note: nearly all actives have a fitted effect of over 30% in size. Note: potency is the fitted concentration of half-maximal effect. In short, it runs like this:
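The parent HepG2 line is plated at 2,000 cells per well and rested 5 hr before compound pinning from DMSO stocks. Following a 16-hr treatment at 37 C, a fluorogenic live-cell substrate (CellTiter-Fluor) reports viability after 1 hr.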

The target in assay [11] is Cytochrome P450 2D6 (Homo sapiens) (UniProt P10635). In words: Cytochrome P450 Family 2 Subfamily D Member 6 (CYP2D6) small molecule antagonists: luciferase reporter qHTS assay (AID 1671196). Note: nearly all actives have a fitted effect of over 50% in size. Note: potency is the fitted concentration of half-maximal effect. In short, it runs like this:
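Quantitative HTS of Tox21 chemicals against CYP2D6 using a luminescent proluciferin substrate. After NADPH addition, 1 h room-temperature reaction; luminescence recorded 20 min post detection reagent.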
For orientation: In a reporter assay the amount or activity of a reporter protein is the signal.

Assay [12] deals with Cytochrome P450 2C19 (Homo sapiens) (UniProt P33261). Kind of assay: Cytochrome P450 Family 2 Subfamily C Member 19 (CYP2C19) small molecule antagonists: luciferase reporter qHTS assay (AID 1671197). Note: nearly all actives have a fitted effect of over 65% in size. Note: potency is the fitted concentration of half-maximal effect. The gist of the method:
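Luminescent readout of CYP2C19 activity: luciferin product detected 20 min after adding detection reagent. Before that, compound and enzyme-substrate mix preincubated 10 min at room temperature; NADPH-regenerating system started a 1 h, 37C reaction. Ketoconazole as positive control.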

The target in assay [13] is Nuclear receptor subfamily 1 group I member 2 (Rattus norvegicus) (UniProt Q9R1A7). Kind of assay: Rat pregnane X receptor (rPXR) activation by small molecules, qHTS assay (AID 1346983). Note: % is set by controls: 0 for no effect and ±100 for the full control effect; nearly all actives have a fitted effect of over 20% in size. Particulars: rPXR luciferase reporter cells, One-Glo luminescence, 24 h; max activation: stronger effect = higher value. The gist of the method:
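Luminescent readout (One-Glo luciferase, 30 min room temperature) followed 24 hr compound treatment at 37 C of rPXR cells plated 2,000 per well and preincubated 5hr; qHTS format with compounds delivered in DMSO.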

Assay [14] concerns the target Nuclear receptor subfamily 1 group I member 2 (Homo sapiens) (UniProt O75469). Kind of assay: Human pregnane X receptor (PXR) activation by small molecules, qHTS assay (AID 1346985). Note: % is set by controls: 0 for no effect and ±100 for the full control effect; nearly all actives have a fitted effect of over 40% in size. In short, it runs like this: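 DPX-2 cells (HepG2 co-transfected with a PXR response element and a CYP3A4-promoter luciferase construct) were seeded at 2,000 per well, rested 5 hr at 37C, then exposed to DMSO-dissolved compounds for 24 hr. Activation was read as luciferase luminescence.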

Assay [15] deals with Thyrotropin-releasing hormone receptor (Homo sapiens) (UniProt P34981). In words: qHTS assay to identify small molecule antagonists of the thyrotropin-releasing hormone receptor (TRHR) signaling pathway (AID 1346877; active = well fitted inhibition curve with a large enough effect in the repeat runs, not every such curve was filed as active; note: series mostly up to about 51 µM; % is set by controls: 0 for no effect and ±100 for the full control effect). In short, it runs like this: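 Human TRHR in HEK293 cells; inhibition of the intracellular calcium rise triggered by 1 nM TRH was followed by fluorescence over 3 min. Compounds were run at 15 concentrations, three replicates each.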

Assay [16] shares this target. In words: qHTS assay to identify small molecule agonists of the thyrotropin-releasing hormone receptor (TRHR) signaling pathway (AID 1346891; calls by dose curve;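 note: HEK293 cells expressing TRHR with calcium dye readout; series mostly up to about 58 µM; % is set by controls: 0 for no effect and ±100 for the full control effect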). In short, it runs like this: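 Compounds were tested as agonists at 15 concentrations, in triplicate, on TRHR-Hek293 cells; calcium-sensitive dye fluorescence was recorded for 3 min following addition.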
The target of assay [17] is Nuclear receptor subfamily 1 group I member 2 (Homo sapiens) (UniProt O75469). In words: CYP3A4 induction through human pregnane X receptor (PXR) by small molecules, qHTS assay (AID 1346984). For activation: % is set by controls: 0 for no effect and ±100 for the full control effect. Note: nearly all actives have a fitted effect of over 40% in size. Note: potency is the fitted concentration of half-maximal effect. In short, it runs like this:
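Human PXR activation is tracked via CYP3A4 promoter-luciferase in DPX-2 (HepG2) cells. Compounds treat cells for 24hr at 37C, and luminescence is read after One-Glo.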

Assay [18] can be described thus: Caspase-3/7 induction in CHO-K1 cells by small molecules, qHTS cell viability counter screen (AID 1346979). Note: potency is the fitted concentration of half-maximal effect; nearly all actives have a fitted effect of over 35% in size. In short, it runs like this: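 Viability readout by fluorescence (CellTiter-Fluor) on wild-type CHO-K1 cells exposed for 16hr at 37C and 5% CO2 to compounds delivered in DMSO; reagent incubated 1hr before reading.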
The target in assay [19] is Nuclear receptor subfamily 1 group I member 2 (Homo sapiens) (UniProt O75469). Kind of assay: Human pregnane X receptor (PXR) small molecule agonists, qHTS assay (AID 1346982). Note: % is set by controls: 0 for no effect and ±100 for the full control effect; nearly all actives have a fitted effect of over 35% in size. The gist of the method: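 After plating in 5% charcoal-stripped FBS and a 5 hr rest, PXR-Luc HepG2 cells received compounds in DMSO. Following 24 hr at 37 C, ONE-Glo was added and light output read.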

Where “and” joins values, the source holds several entries; their conditions need not be identical. Identical values can stand only once. Records with an inconclusive call do not appear. A structure can be active in one record and inactive in another. Calls of active or inactive are those of the source. Unless noted, calls come from the whole dose curve; as a rule, active = well fitted curve in the direction sought with a large enough effect in the repeat runs; inconclusive = weak or mixed curves; inactive = no such curve, though single readings can be large; an effect the other way counts as inactive or inconclusive.

Chain of Progesterone receptor (Homo sapiens) (P06401 whole entry, looked up): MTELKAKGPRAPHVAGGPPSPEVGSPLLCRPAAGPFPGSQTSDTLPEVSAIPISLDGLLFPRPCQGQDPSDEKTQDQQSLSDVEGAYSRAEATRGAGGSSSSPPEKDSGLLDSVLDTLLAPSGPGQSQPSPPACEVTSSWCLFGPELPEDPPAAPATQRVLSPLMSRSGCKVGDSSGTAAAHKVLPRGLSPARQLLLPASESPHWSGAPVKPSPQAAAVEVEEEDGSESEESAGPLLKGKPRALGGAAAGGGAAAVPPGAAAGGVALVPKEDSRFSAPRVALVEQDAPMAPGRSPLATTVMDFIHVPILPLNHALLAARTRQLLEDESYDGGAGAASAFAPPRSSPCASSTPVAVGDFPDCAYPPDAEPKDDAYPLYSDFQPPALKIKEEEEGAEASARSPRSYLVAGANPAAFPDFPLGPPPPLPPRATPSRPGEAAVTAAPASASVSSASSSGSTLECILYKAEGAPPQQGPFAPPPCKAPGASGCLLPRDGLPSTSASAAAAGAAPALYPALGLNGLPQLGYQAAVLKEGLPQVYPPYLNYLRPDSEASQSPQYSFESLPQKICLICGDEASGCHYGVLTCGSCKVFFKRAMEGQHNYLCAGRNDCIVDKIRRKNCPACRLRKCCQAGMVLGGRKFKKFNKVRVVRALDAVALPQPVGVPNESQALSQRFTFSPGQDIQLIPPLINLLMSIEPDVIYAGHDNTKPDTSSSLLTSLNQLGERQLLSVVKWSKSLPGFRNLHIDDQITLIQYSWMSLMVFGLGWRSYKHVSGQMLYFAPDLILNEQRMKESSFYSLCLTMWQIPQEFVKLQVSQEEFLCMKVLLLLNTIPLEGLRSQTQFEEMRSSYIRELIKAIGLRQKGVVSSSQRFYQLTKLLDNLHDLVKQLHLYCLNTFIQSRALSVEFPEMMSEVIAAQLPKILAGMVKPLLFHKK
Chain of Nuclear receptor subfamily 1 group I member 2 (Homo sapiens) (O75469 whole entry, looked up): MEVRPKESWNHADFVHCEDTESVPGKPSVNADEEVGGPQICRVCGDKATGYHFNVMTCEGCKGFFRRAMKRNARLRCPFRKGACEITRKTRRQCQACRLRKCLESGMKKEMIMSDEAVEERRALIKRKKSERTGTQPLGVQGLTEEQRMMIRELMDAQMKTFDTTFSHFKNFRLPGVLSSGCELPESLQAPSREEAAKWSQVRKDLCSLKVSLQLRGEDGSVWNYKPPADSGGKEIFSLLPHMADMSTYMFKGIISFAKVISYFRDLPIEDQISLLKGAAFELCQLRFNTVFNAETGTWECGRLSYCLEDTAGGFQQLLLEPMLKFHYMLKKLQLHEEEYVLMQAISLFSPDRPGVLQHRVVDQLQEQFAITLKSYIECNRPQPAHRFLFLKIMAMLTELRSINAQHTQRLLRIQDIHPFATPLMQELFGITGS
Chain of Nuclear receptor subfamily 1 group I member 2 (Rattus norvegicus) (Q9R1A7 whole entry, looked up): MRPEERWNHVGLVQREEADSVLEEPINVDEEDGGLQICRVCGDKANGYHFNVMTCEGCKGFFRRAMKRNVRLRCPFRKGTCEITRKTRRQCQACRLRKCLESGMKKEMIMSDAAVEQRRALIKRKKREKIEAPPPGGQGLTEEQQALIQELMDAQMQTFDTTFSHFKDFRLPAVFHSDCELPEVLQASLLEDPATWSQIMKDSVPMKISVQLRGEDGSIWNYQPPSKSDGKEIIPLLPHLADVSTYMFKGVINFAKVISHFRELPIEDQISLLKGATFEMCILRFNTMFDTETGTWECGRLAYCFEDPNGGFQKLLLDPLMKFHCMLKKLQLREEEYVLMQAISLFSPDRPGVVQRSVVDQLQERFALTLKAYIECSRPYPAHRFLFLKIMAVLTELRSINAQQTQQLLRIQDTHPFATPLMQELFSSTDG
Chain of Cytochrome P450 2C19 (Homo sapiens) (P33261 whole entry, looked up): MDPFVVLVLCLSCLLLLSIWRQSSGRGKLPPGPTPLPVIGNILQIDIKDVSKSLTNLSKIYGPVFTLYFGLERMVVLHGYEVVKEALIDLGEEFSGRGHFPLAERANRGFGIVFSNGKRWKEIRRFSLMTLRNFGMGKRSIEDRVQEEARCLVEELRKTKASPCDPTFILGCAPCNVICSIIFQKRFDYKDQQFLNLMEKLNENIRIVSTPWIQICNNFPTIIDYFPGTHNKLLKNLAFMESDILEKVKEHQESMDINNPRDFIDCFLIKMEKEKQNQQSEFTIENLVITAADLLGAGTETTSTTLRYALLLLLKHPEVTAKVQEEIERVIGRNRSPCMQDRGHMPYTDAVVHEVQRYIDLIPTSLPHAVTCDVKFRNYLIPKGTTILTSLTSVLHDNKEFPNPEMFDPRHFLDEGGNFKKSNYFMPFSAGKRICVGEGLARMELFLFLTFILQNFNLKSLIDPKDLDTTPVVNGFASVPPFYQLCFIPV
Chain of Cytochrome P450 2D6 (Homo sapiens) (P10635 whole entry, looked up): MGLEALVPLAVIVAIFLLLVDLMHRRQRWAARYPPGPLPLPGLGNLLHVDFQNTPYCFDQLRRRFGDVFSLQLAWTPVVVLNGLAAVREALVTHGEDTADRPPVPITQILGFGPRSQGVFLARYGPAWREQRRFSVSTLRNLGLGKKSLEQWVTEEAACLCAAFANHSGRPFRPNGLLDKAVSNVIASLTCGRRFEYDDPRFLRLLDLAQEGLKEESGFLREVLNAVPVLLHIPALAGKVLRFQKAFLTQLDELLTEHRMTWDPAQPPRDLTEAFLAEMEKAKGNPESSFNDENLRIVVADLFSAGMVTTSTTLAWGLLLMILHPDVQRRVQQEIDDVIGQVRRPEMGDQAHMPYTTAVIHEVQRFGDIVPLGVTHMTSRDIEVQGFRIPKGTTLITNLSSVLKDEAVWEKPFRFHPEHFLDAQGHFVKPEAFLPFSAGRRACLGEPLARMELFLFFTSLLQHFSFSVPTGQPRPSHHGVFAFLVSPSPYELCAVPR
Chain of Thyrotropin-releasing hormone receptor (Homo sapiens) (P34981 whole entry, looked up): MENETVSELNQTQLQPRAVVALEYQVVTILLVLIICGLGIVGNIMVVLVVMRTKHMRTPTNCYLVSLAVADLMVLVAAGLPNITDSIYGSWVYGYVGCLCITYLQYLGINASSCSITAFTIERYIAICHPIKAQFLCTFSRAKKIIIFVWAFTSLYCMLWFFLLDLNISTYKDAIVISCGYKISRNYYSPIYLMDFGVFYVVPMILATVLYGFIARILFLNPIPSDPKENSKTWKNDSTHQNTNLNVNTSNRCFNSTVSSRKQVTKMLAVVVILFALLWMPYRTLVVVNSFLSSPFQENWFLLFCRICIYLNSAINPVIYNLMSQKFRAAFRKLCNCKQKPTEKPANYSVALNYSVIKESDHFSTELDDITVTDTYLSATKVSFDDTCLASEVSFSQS

As for `CC(=O)C(=O)O`, the Potency entry in [1], in assay [2], in [4], in [5], in assay [7] and in assay [8] was “inactive” in each case. For the same compound, the Potency result in assay [9], in [10], in [11] and in assay [12] was “inactive” throughout. The Potency entry in assay [3] was “inactive and 34.4 µM (active)”. Further, in [6], the compound was called inactive.

Turning to `CCN(CC)C(=O)c1cccc(C)c1`, the Potency result in assay [1], in assay [2], in assay [3], in [4], in [5] and in assay [7] was “inactive” throughout. Moreover, the Potency result in assay [8], in [9], in assay [10] and in [11] was “inactive” each time. Besides, the compound was called inactive in assay [6] and in assay [14]. Moreover, in [13], the max activation was -4.83% (inactive). Besides, the Potency result in assay [12] is “inactive and 71 µM (active)”.

With `NC(=O)n1c(O)c(C(=O)c2cccs2)c2cc(Cl)ccc21`, the Potency result in assay [1], in assay [4], in assay [5], in [15], in assay [16] and in assay [8] was “inactive” in each case. Besides, the Potency result in assay [9] and in assay [11] was “inactive” in each case. The outcome in assay [6] was inactive. The max activation in assay [13] was 4.95% (inactive). Also, the Potency in assay [17] is 28.2 µM (active).

Take `O=C1OC2(c3ccccc31)c1cc(Br)c(O)c(Br)c1Oc1c2cc(Br)c(O)c1Br`: the Potency result in assay [1], in [2], in assay [3], in assay [4], in assay [5] and in assay [8] was “inactive” in each case. In addition, the Potency result in assay [9], in [17] and in assay [11] was “inactive” in each case. Moreover, the Potency in assay [7] was 4.93 µM (active) and 9.96 µM (active) and 13.3 µM (active); in assay [10] it was 6.2 µM (active) and 19.9 µM (active) and 10.6 µM (active); in assay [12] it was 20.3 µM (active) and inactive. Moreover, in assay [13], the max activation is -7.26% (inactive). The result in assay [14] was inactive.

Consider `CC(=O)CC(c1ccccc1)c1c(O)c2ccccc2oc1=O` (stereo not drawn), for which the Potency entry in [1], in assay [2], in [3], in [4], in assay [5] and in assay [7] was “inactive” throughout. For the same compound, the Potency entry in assay [9] and in assay [10] was “inactive” throughout. In addition, the call in assay [6] was inactive. In addition, the max activation in assay [13] was -3.82% (inactive).

In the case of `CCCCCCc1ccc(O)cc1O`, the Potency result in assay [1], in [4], in [5], in [15], in assay [16] and in assay [7] was “inactive” throughout. Also, the Potency result in [8], in assay [9], in [10] and in assay [17] was “inactive” throughout. The compound was called inactive in [6] and in assay [14]. The Potency in assay [18] is 61.3 µM (active) and 61.1 µM (active) and 1.19 µM (active); in assay [11], 31.8 µM (active) and 31.7 µM (active) and 15.5 µM (active); in assay [12], 5.04 µM (active) and 5.64 µM (active) and 3.89 µM (active). The max activation in assay [13] is -2.3% (inactive).

Turning to `CN[C@H]1CC[C@@H](c2ccc(Cl)c(Cl)c2)c2ccccc21`, the Potency result in [1], in assay [3] and in assay [4] was “inactive” throughout. Moreover, the result in assay [6] was inactive. Besides, the Potency in assay [7] is 29.8 µM (active); in assay [8], 13.3 µM (active); in [10] it was 29.8 µM (active); in assay [11], 1.55 µM (active); in assay [12] it was 3.89 µM (active). Besides, the max activation in assay [13] was 8.99% (inactive).

Regarding `Cc1cc(=O)oc2cc(O)ccc12`, the Potency entry in assay [1], in assay [2], in assay [3], in [4], in assay [5] and in assay [15] was “inactive” in each case. Besides, the Potency entry in [16], in assay [7], in assay [8], in assay [9], in assay [10] and in [19] was “inactive” in each case. The Potency result in [17], in assay [11] and in assay [12] was “inactive” each time. The max activation in assay [13] is -6.81% (inactive). The compound was classed as inactive in [14].

As to `CC(C)c1c(C(=O)Nc2ccccc2)c(-c2ccccc2)c(-c2ccc(F)cc2)n1CC[C@@H](O)C[C@@H](O)CC(=O)O`, the Potency in assay [2] is 6.41 µM (active); in [3] it was 1.48 µM (active) and 227 nM (active) and 2.11 µM (active); in assay [8], 26.3 µM (active). In addition, the Potency result in assay [4], in [5], in assay [15], in [16], in assay [7] and in assay [9] was “inactive” in each case. In addition, the Potency entry in [10] was “inactive”. Moreover, the result in assay [6] was inactive.

As to `C1CCC(C(CC2CCCCN2)C2CCCCC2)CC1` (stereo not drawn), the Potency entry in assay [1] and in assay [17] was “inactive” each time. Further, the Potency was 26.6 µM (active) in [2]; 23.7 µM (active) in assay [3]; 26.8 µM (active) in assay [4]; 26.8 µM (active) in [5]; 26.6 µM (active) in assay [7]; 33.5 µM (active) in assay [8]. Moreover, the Potency in assay [10] was 29.8 µM (active); in assay [11], 1.1 µM (active); in assay [12], 24.5 µM (active). Further, in [13], the max activation was -20.4% (inactive). In [14], the call was inactive.

Source of the values: PubChem BioAssay (Tox21).
